# Test results published in ChEMBL document CHEMBL1157539, “Thousands of chemical starting points for antimalarial lead identification” (Nature, 2010).
# Tests used:
# Type in all cases: functional
# [1] = test system: Plasmodium falciparum; experiment: GSK_TCMDC: Inhibition of Plasmodium falciparum 3D7 in whole red blood cells, using parasite LDH activity as an index of growth. Test compounds present at 2uM
# [2] = test system: Plasmodium falciparum; experiment: GSK_TCMDC: Inhibition of Plasmodium falciparum Dd2 in whole red blood cells, using parasite LDH activity as an index of growth. Test compounds present at 2uM
# [3] = test system: HepG2; experiment: GSK_TCMDC: Percent inhibition of human HepG2 cell line. Test compounds present at 10uM.
Structure (SMILES),Inhibition [1] [%],Inhibition [2] [%],Inhibition [3] [%]
COc1ccc2nccc([C@@H](O)CN3CCC(NC(=O)c4ccc(Cl)c(Cl)c4)CC3)c2c1,96,57,21
Cc1c(CC(=O)NCCC2CCN(CCCCCNC(=O)/C=C/c3ccc(Cl)c(Cl)c3)CC2)sc2ccc(Cl)cc12,92,8,59
Cc1ccc(Cc2c(C)nc3nc(N)nc(N)c3c2C)cc1.Cl,93,1,60
c1ccc2[nH]c(-c3ccc(-c4ccc(CN5CCN(c6ccncc6)CC5)cc4)s3)nc2c1,100,100,25
O=C(O)C(F)(F)F.c1ccc2[nH]c(-c3ccc(-c4ccc(CN5CCN(CCN6CCOCC6)CC5)cc4)s3)nc2c1,100,100,39
CCCCCCc1cc2cc(-c3nc(-c4ccc(OC)cc4)cs3)c(=O)oc2cc1O,97,93,45
O=C(O)C(F)(F)F.c1ccc(CNCc2cccc(-c3ccc(-c4nc5ccccc5[nH]4)cc3)c2)cc1,97,39,10
CN1CCN(c2cc(-c3cccc(C(F)(F)F)c3)nc(-c3ccncc3)n2)CC1,100,98,38
CCc1ccc(CN2CCC(CNC(=O)c3cc(-c4cccc(F)c4)cs3)C2)cc1.O=C(O)C(F)(F)F (stereo not drawn),84,4,23
CN(C)CCC1CCN(CCS(=O)(=O)c2cccc(Nc3ncc(-c4cccc(F)c4)cn3)c2)CC1,96,12,59
COC(=O)/C=C/c1ccc(CCC(C)NCC(O)c2cccc(Cl)c2)cc1 (stereo not drawn),94,77,5
COc1ccc(NC(=O)/C=C/c2ccc(Oc3ccccc3Cl)c([N+](=O)[O-])c2)cc1OCCN(C(C)C)C(C)C,99,97,31
CC(C)c1ccc(N2CCN(CCCCNC(=O)c3ccc(NC(=O)c4cc(Cl)cc(Cl)c4)cc3)CC2)cc1,100,86,12
COc1cc(NC(=O)/C=C/c2cccc3cc[nH]c23)ccc1OCCN(C(C)C)C(C)C.Cl,99,51,11
CC1CN(c2cnn(Cc3cccc(NC(=O)Nc4ccc(-c5ccccc5)cc4)c3)c(=O)c2Cl)CC(C)N1.O=C(O)C(F)(F)F (stereo not drawn),100,67,6
CCN(CCCN1CCCCC1)c1cc(C)nc(Nc2ccc(OC)cc2)n1.O=C(O)C(F)(F)F,100,24,23
O=C(O)C(F)(F)F.OCC1CCN(Cc2ccc(-c3ccc(-c4nc5cc(C(F)(F)F)ccc5[nH]4)cc3)cc2)CC1,100,91,17
CC(C)NCc1ccc(-c2cccc(CN3CCC(c4ccccc4)CC3)c2)c(C(=O)NCC2CCCCC2)c1.O=C(O)C(F)(F)F,98,76,42
Cl.c1ccc(Oc2ccc(Nc3ccnc4cc(-c5ccc(CN6CCNCC6)o5)ccc34)cc2)nc1,100,99,7
Cc1ccc2[nH]c3ccccc3c(=O)c2c1,93,74,0
O=C(Nc1ccc(F)cc1)NC1CCN(c2ccnc3cc(Cl)ccc23)CC1.O=C(O)C(F)(F)F,97,57,10

Structure (SMILES),Inhibition [1] [%],Inhibition [2] [%],Inhibition [3] [%]
COc1ccc2c(=NN=Cc3ccc(OC)c4ccccc34)cc(C)[nH]c2c1,100,99,3
CC1CN(c2cnn(C/C=C/c3ccc(NC(=O)c4ccc([N+](=O)[O-])cc4)cc3)c(=O)c2Cl)CC(C)N1.O=C(O)C(F)(F)F (stereo not drawn),96,38,22
COc1ccc(-c2cccc(NC(=O)c3cccc(Cl)c3)c2)cc1CN1CCCC1.O=C(O)C(F)(F)F,99,66,45
Cc1ccc(NC(=O)c2ccc3ncccc3c2)cc1OC1CCN(CCC(C)C)CC1.O=C(O)C(F)(F)F,94,48,2
O=C(NCC1CCN(Cc2ccc(F)cc2)C1)c1cc(-c2cccc(C(F)(F)F)c2)cs1.O=C(O)C(F)(F)F (stereo not drawn),93,18,38
CCCCN(CCCC)CCCCNc1c2ccccc2nc2ccccc12.Cl,100,100,36
CCn1c(-c2cc(C)on2)nc2cnc(Oc3ccc(C(=O)N4CC(=O)N(C)C4C(C)(C)C)cc3)cc21 (stereo not drawn),81,57,44
Cc1ccc([S+]([O-])Cc2ccc(Cl)cc2)cc1 (stereo not drawn),98,5,8
COc1ccc(CN2CCCN(Cc3cccc(C(=O)Nc4ccc(C)c(F)c4)c3)CC2)cc1.O=C(O)C(F)(F)F,83,10,49
CC(=O)c1cccc(NC(=O)NC2CCN(CCCCCNC(=O)/C=C/c3ccc(Cl)c(Cl)c3)CC2)c1,94,1,7
Cc1cc(N2CCCN(C)CC2)nc(Nc2ccc(Br)cc2)n1,94,14,8
Cc1[nH]cc(Br)c(=O)c1-c1ccc(Oc2ccccc2)cc1,97,96,0
Cc1nc(N)nc(N)c1CCCOc1cccc(Cl)c1,96,0,16
O=C(Nc1ccc(OC2CCN(Cc3ccccc3)CC2)c(Cl)c1)c1ccc(F)cc1.O=C(O)C(F)(F)F,94,92,30
COc1cc2c(cc1C(F)(F)F)N(C(=O)Nc1cc(F)cc(-c3cccnn3)c1)CC2,90,34,21
Cc1n[nH]c(C)c1C1CCN(CC2CCC(NC(=O)/C=C/c3ccc(Cl)c(Cl)c3)CC2)CC1 (stereo not drawn),100,53,15
COc1ccc(CCN2CCC(NCc3cccc(N(C)C)c3)CC2)cc1,98,7,18
COc1c(OC)c(OC)c2ccccc2c1CNCCCCCCNCc1c(OC)c(OC)c(OC)c2ccccc12.Cl,100,71,99
Cl.NC(=O)N1CCN(Cc2ccc(Br)cc2)CC1,96,0,83
CN1CCN(c2cc(NC(=O)c3ccc(-c4ccc(Cl)cc4)cc3)ccc2Cl)CC1,99,33,30
Cn1c(N=C2NC3(c4ccccn4)NC(=Nc4nc5ccccc5n4C)NC3(c3ccccn3)N2)nc2ccccc21.O=C(O)C(F)(F)F (stereo not drawn),99,44,12

Structure (SMILES),Inhibition [1] [%],Inhibition [2] [%],Inhibition [3] [%]
O=C(Nc1ccccc1-c1nc2ccccc2s1)C(Cl)(Cl)Cl,97,99,12
CCCCCCC(C)c1cc(OCCN(CC)CC)c2c(c1)OC(C)(C)C=C2c1ccncc1.Cl (stereo not drawn),90,71,14
Cc1ccc2[nH]c(C3CCCNC3)c(-c3ccncc3)c2c1 (stereo not drawn),100,22,10
CN1CCN(c2ccc(Nc3c(C(N)=O)cnc4cc(-c5ccoc5)ccc34)cc2C(F)(F)F)CC1.Cl,100,97,13
CS(=O)(=O)c1ccccc1CNC(=O)c1cccc(-c2ccc(-c3nc4cc(C(F)(F)F)ccc4[nH]3)cc2)c1,95,7,86
Cc1cccc2nc(-c3cccc(-c4ccc(NC(=O)C(C)(C)c5ccccn5)cc4)c3)[nH]c12,97,4,0
CN(C)CCN(C)Cc1ccc(-c2cccc(NC(=O)c3ccc(Cl)cc3)c2)cc1.O=C(O)C(F)(F)F,97,71,69
COc1cc(C2CCN(CCCCNC(=O)c3ccc(NC(=O)c4ccc(Cl)c(Cl)c4)cc3)CC2)ccc1OC(C)C,100,96,45
CCOC(=O)c1c(C)noc1Nc1ccc(OC)cc1,99,0,0
c1ccc(-c2cccc(-c3ccccn3)n2)nc1 [TERPYRIDINE],98,99,45
CNC(=O)C(NC(=O)c1ccccc1C(=O)OC)c1ccccc1 (stereo not drawn),96,2,4
Cc1nnc(-c2ccc3ccccc3c2)c2cn(-c3cccc([N+](=O)[O-])c3)nc12,91,67,29
Cc1cccc(NC(=O)c2cnc(N3CCN(c4ccncc4)CC3)c(Cl)c2)c1.O=C(O)C(F)(F)F,100,54,36
O=C(/C=C/c1ccc(Cl)c(Cl)c1)NCCCCCN1CCC(NC(=O)Nc2cccc(F)c2)CC1,100,6,30
COc1ccc(CCNc2nc(N)c3cc(OC)c(OC)cc3n2)cc1.Cl,100,1,16
COC(=O)C(NC(=O)NC1CCN(c2ccnc(Nc3ccc(F)cc3)n2)C1)c1ccccc1 (stereo not drawn),87,8,11
c1ccn2c(Sc3ncnc4sccc34)ncc2c1,100,100,0
CNCCCn1c(N(C)C)nc2cc(-n3cnc4cc(-c5ccc(Cl)cc5)sc4c3=O)ccc21.O=C(O)C(F)(F)F,86,27,39
Cc1ccc(-c2ccc3c(c2)C=C(C(=O)NC2CCN(CCNC(=O)c4cccs4)CC2)CCC3)cc1.O=C(O)C(F)(F)F,90,30,27
